Results from PubChem BioAssay (NCI).
Where “and” joins values, the source holds several entries; their conditions need not be identical. Equal values may be shown once. About 83,000 compounds went through this panel and 20% of them were active in at least one assay; those are over-represented in the sample as a whole.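 Results are percent growth after 48 hours of single-concentration exposure. 100 means growth as in untreated cells, lower positive values show inhibition; negative values down to -100 show cell death.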 Calls of active or inactive are those of the source.

These molecules were tested on OVCAR-3 ovarian (assay: NCI-60 one-dose screen, 48 h (100 = growth as untreated, 0 = no growth, -100 = all killed)). Conditions: 10 µM.
Method: Growth inhibition of the OVCAR-3 human tumor cell line is measured as a screen for anti-cancer activity. Cells are grown in 96 well plates and exposed to the test compound for 48 hours. Compounds are tested at a single concentration, which is 10^-5 M for most compounds. The reported endpoint is percent growth (GI% or GIPRCNT), where numbers from 0 - 100% represent growth inhibition, and numbers from -100% - 0 represent cell death. For example, a value of 40 represents 60% growth inhibition. A value of 0 means no net growth occurred over the course of the experiment. A value of -40 indicates 40% of cells at the beginning of the experiment died by the end of the experiment. A value of -100 means all cells are dead at the end of the experiment.
NCI-60 Human Tumor Cell Lines Screen was performed using the standard one-dose NCI protocol, which is described in more detail at https://dtp.cancer.gov/discovery_development/nci-60/default.htm.
Compounds with GIPRCNT values below 10 were considered active. Activity score was based on GIPRCNT using the following formula: […]
Score is 0 for GIPRCNT values of 100 or above, 50 for GIPRCNT values of 0, and 100 for GIPRCNT values of -100.

Compound	growth
O=C(Nc1cccc(Br)c1)Oc1cccc2cccnc12	119% (inactive)
O=C(Nc1c(Cl)cccc1Cl)Oc1cccc2cccnc12	14% (inactive)
COc1ccc(-c2cscc2N)cc1	112% (inactive)

Same assay, conditions: 10 µM unless noted

Compound	growth
Cc1cc(C(C)(CC(C)C)c2ccc(O)c(C)c2)ccc1O	106% (inactive)
Cn1c2ccccc2c2nnc(N/N=C/c3ccccn3)nc21	23.5% (inactive)
O=[N+]([O-])c1ccc2c(N=Nc3ccc4ccccc4c3O)c(O)cc(S(=O)(=O)O)c2c1	41.4% (inactive)
O=C1c2ccccc2C(=O)N1c1ccccc1	108% (inactive)
CN(C)C(=O)SC1=C(c2c(Cl)cccc2Cl)C(=O)c2ccccc21	-81.5% (active)
CCCCCCC(C)c1ccccc1O (stereo not given) (tested in a mixture with another compound)	111% (inactive)
Cn1c2c(c3ccccc31)CCN1C[C@@H]3CCCC[C@H]3C[C@@H]21	-74.3% (active)
Cc1ccc2nc(C[n+]3ccc4ccccc4c3)ccc2c1	52.8% (inactive)
Cc1ccc(NS(=O)(=O)c2ccc(C)cc2)cc1	105% (inactive) and 98.9% (inactive)
COC(=O)c1nc(=S)[nH]c(C(=O)OC)c1C(=O)c1ccccn1	34.5% (inactive)
N[C@H](C(=O)O)[C@@H]1CC(Cl)=NO1	32.4% [20 µM] (inactive)
Cc1ccnc(NC(c2ccccc2)c2ccc3cccnc3c2O)c1 (stereo not given)	19.5% (inactive)
O=C1c2cccnc2-c2nccc3c2c1nc1cc(Br)ccc13	-83.1% (active) and -95.4% (active)
COC(=O)Nc1nc2ccc(C(=O)c3ccccc3)cc2[nH]1	-50.1% (active) and -60.4% (active) and -59.4% (active)
CCOC(=O)/C=C/c1ccc([N+](=O)[O-])o1	17.1% (inactive)
Nc1ncnc2c1ncn2C1OC(CO)C(O)C1O (stereo not given)	116% (inactive) and 89.8% (inactive) and 108% (inactive)
O=C(O)C1C2CC3C(OC(=O)C31)C2Br (stereo not given)	110% (inactive) and 106% (inactive)

Compound	growth
CCC(=O)Sc1ccccc1C(=O)Nc1ccc(Cl)cc1	39.9% (inactive)
O=[N+]([O-])c1ccc(N=Nc2ccc(O)cc2O)cc1	54.8% (inactive)
O=C1C2=C(Nc3cc([N+](=O)[O-])ccc3N2)OC1c1c2ccccc2cc2ccccc12 (stereo not given)	69.4% (inactive)
O=C(Nc1ccccc1)Oc1c(Cl)c(Cl)c(Cl)c(Cl)c1Cl	96.9% (inactive) and 104% (inactive)
O=C(/C=C/c1cccc(Cl)c1)c1ccccc1	84.9% (inactive) and 80.5% (inactive)
CNC(=O)N/N=C/c1ccc([N+](=O)[O-])o1	103% (inactive)
CNc1ccc2c(c1)c1ccccc1n2C	102% (inactive)
c1ccc2c(c1)Nc1cc3ccccc3cc1N2	-3.74% (active)
N#CSCc1c(Cl)cccc1Cl	4.78% (active)
O=C1NC(=O)/C(=C/C=C/c2ccccc2)S1	58.3% (inactive)
O=C1c2ccccc2C(=O)c2sc(Nc3ccc(Cl)cc3)nc21	-39.6% (active)
NC(=O)/C=C/C(=O)c1c(Cl)cccc1Cl	-81.3% (active)
C[n+]1c(/C=C/c2ccc([N+](=O)[O-])cc2)ccc2ccccc21	99.5% (inactive)
CCN(CC)CCOc1ccc(-c2nc3cc(Cl)ccc3s2)cc1	-4.49% (active)
N#CSCC(=O)c1ccc(Cl)cc1	-25.3% (active)
C=CCOc1ccc(N=NC(C#N)C#N)cc1	39.7% (inactive)
CCCCCC(CCCCC)C(=O)O	118% (inactive)

Same assay, conditions: 100 µM

Compound	growth
O=C(Nc1cccc(Br)c1)Oc1cccc2cccnc12	-74.7% (active)
O=C(Nc1c(Cl)cccc1Cl)Oc1cccc2cccnc12	4.16% (active)
COc1ccc(-c2cscc2N)cc1	40.9% (inactive)
